Consider 5 compounds from PubChem BioAssay AID905 (National Center for Advancing Translational Sciences (NCATS), 2007).

The list shows a part of the results. Results filed as inconclusive are left out. Calls of active or inactive are those of the source. Calls come from the whole dose curve; as a rule, active = well fitted curve in the direction sought with a large enough effect; inconclusive = small, poorly fitted or top-dose-only effect, or another doubt; inactive = no such curve, though single readings can be large or run the other way.

A short description of the assay: Cell Viability - CRE-beta lactamase CHO cell - 24 hr assay. The note with it: CRE-bla CHO viability, ATP luminescence; series mostly up to 46.1 µM. From the text: NIH Molecular Libraries Screening Centers Network [MLSCN] NIH Chemical Genomics Center [NCGC] National Institutes of Environmental Health Sciences [NIEHS] National Toxicology Program [NTP] MLSCN Grant: 1X01MH079867-01 Assay Provider: Marshall W. Nirenberg, U.S. National Heart, Lung and Blood Institute NCGC Assay Overview: We have developed a 1536-well cell-based assay for quantitative high throughput screening (qHTS) against a number of cell lines to determine in vitro cytotoxicity of small molecules. This particular assay uses CRE-bla CHO cell line from Invitrogen.
NCGC Assay Protocol Summary: The CellTiter-Glo luminescent cell viability assay (Promega) is a homogeneous method to measure the number of viable cells in culture. The end point readout of this assay is based on quantitation of intracellular ATP, an indicator of metabolic activity, using the luciferase reaction. Luciferase catalyzes the oxidation of beetle Luciferin to oxyluciferin and light in the presence of ATP. The luminescent signal is proportional to amount of ATP present. Using the CellTiter-Glo luminescent cell viability assay, the amount of cellular ATP was measured in the CRE-bla CHO cell line with complete culture medium following compound treatment for 24 hours. The assay was performed in opaque white Kalypsys 1536-well plates. In the screen, tamoxifen was used as positive control. The selected compounds were measured for their ability to cause acute toxicity in the cell line, as reflected by a decrease in intracellular ATP levels, in a concentration-dependent manner. Data were normalized to the controls for basal activity (DMSO only) and 100% inhibition (100 uM tamoxifen). AC50 values were determined from concentration-response data modeled with the standard Hill equation. NCGC Assay Protocol Summary 1. Reagent; 5 uL; 2000 CHO cells/well 2. Time; overnight; 37 C incubation 3. Compounds; 23 nL; 5.9 nM to 46 uM 4. Controls; 23 nL; Tamoxifen 4.5 nM to 92 uM 5. Time; 24 hr; 37 C incubation 6. Reagent; 5 uL; CellTiter Glo reagent 7. Time; 20 min; Room Temperature 8. Detection; Luminescence; Viewlux plate reader Keywords: cell viability, cytotoxicity, CHO cell line, luminescence, MLSMR, MLSCN, NIH Roadmap, qHTS, NCGC
For the compound `CCc1nc(Nc2ccc3nccnc3c2)c2oc3ccccc3c2n1`, the compound was classed as inactive.
For the compound `Cc1nn(-c2ccccc2)c2sc(C(=O)N(Cc3ccco3)C(C)C(=O)NC(C)(C)C)cc12` (stereo not given), the outcome was inactive.
The entry for `COc1ccc(CCNC(=O)CSc2nc(C)nc3c2oc2ccccc23)cc1OC` is “inactive”.
With `CC1CCc2sc3nc(N4CCN(CCO)CC4)n4ncnc4c3c2C1` (stereo not given), the outcome was inactive.
With `Cc1nc(SCC(=O)Nc2cc(C)on2)c2c3c(sc2n1)CCCC3`, the outcome was inactive.
